This is part of a sample that, as a whole, favours compounds with a hit. Of some 83,000 tested, about 20% had one in any assay.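 Activity criterion: percent growth below 10, measured after cells in 96-well plates were exposed to a single compound concentration for 48 hours.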 A number with no mark means an inactive call. Active and inactive are the calls of the source.

This note sets out measurements from PubChem BioAssay (NCI).

Test systems include HT29 colon; SNB-75 CNS; SNB-19 CNS; U251 CNS; PC-3 prostate; SK-MEL-5 melanoma; UACC-62 melanoma; LOX IMVI melanoma; SK-MEL-28 melanoma; SK-MEL-2 melanoma; SN12C renal; UO-31 renal; TK-10 renal; ACHN renal; CAKI-1 renal; A498 renal; CCRF-CEM leukemia; MOLT-4 leukemia; SR leukemia.
Common to all, as to assay: NCI-60 one-dose screen, 48 h (100 = growth as untreated, 0 = no growth, -100 = all killed)
Details in all cases: 10 µM

Regarding `O=C(c1cccs1)c1ccccc1Cc1ccccc1`, the growth with HT29 colon was 96.6%; in the experiment with SNB-75 CNS, 94.4%; with SNB-19 CNS, 90.4%; in the experiment on U251 CNS, 92.5%; with PC-3 prostate, 87.7%; in the experiment on SK-MEL-5 melanoma it was 97.9%. Also, the growth with UACC-62 melanoma was 90.1%; in the experiment on LOX IMVI melanoma it was 103%; in the experiment on SK-MEL-28 melanoma it was 101%; in the experiment with SK-MEL-2 melanoma it was 96.1%; in the experiment with SN12C renal, 96.4%; in the experiment on UO-31 renal it was 80.3%. The growth is 94.5% with TK-10 renal; 100% in the experiment with ACHN renal; 89.6% in the experiment on CAKI-1 renal; 58.4% in the experiment on A498 renal; 93.7% with CCRF-CEM leukemia; 92.5% in the experiment on MOLT-4 leukemia. In addition, the growth with SR leukemia was 93.1%.
Consider `CCOC(=O)C(CSC(c1ccccc1)(c1ccccc1)c1ccccc1)NC(=O)C(CSC(c1ccccc1)(c1ccccc1)c1ccccc1)NC(c1ccccc1)(c1ccccc1)c1ccccc1` (stereo not drawn), for which the growth is 113% with HT29 colon; 86.8% in the experiment on SNB-75 CNS; 107% with SNB-19 CNS; 97.3% in the experiment with U251 CNS; 102% with PC-3 prostate; 98.6% in the experiment with SK-MEL-5 melanoma. Besides, the growth is 113% in the experiment on UACC-62 melanoma; 99.6% in the experiment with LOX IMVI melanoma; 99.8% with SK-MEL-28 melanoma; 115% with SK-MEL-2 melanoma; 110% in the experiment with SN12C renal; 94.8% in the experiment with UO-31 renal. The growth was 118% with TK-10 renal; 104% with ACHN renal; 87% in the experiment with CAKI-1 renal; 91.3% in the experiment with A498 renal; 100% with CCRF-CEM leukemia; 110% with MOLT-4 leukemia.
With `COc1cc(Cl)cc(-c2nn(-c3cccc(NC(=O)c4ccc(N5CCOCC5)c(C(F)(F)F)c4)c3)cc2-c2ccncc2)c1`, the growth was 21.2% in the experiment on HT29 colon; 34.9% in the experiment with SNB-75 CNS; 75.5% in the experiment on SNB-19 CNS; 32.3% in the experiment on U251 CNS; 29.1% with PC-3 prostate; 71.5% in the experiment on SK-MEL-5 melanoma. Moreover, the growth in the experiment on UACC-62 melanoma was 67.8%; with LOX IMVI melanoma it was 47.3%; with SK-MEL-28 melanoma it was 53.2%; with SK-MEL-2 melanoma, 64.9%; with SN12C renal, 79.8%; in the experiment with UO-31 renal it was 40.7%. Also, the growth in the experiment with TK-10 renal was 90.6%; with ACHN renal, 50.1%; in the experiment on CAKI-1 renal it was 46.7%; in the experiment on A498 renal, 31.5%; in the experiment with CCRF-CEM leukemia, 31.7%; in the experiment on MOLT-4 leukemia, 38.3%. Besides, the growth in the experiment with SR leukemia is 18.4%.
Consider `Cc1cc(Nc2ccc(Cl)cc2)nc(NCCCNc2ccnc3cc(Cl)ccc23)n1`, for which the growth in the experiment on HT29 colon is -91.4% (active); in the experiment with SNB-75 CNS, -94.9% (active); with SNB-19 CNS, -14.3% (active); in the experiment with U251 CNS, -91.3% (active); in the experiment on PC-3 prostate, -19.4% (active); with SK-MEL-5 melanoma, -99.8% (active). Further, the growth is -80.2% (active) in the experiment with UACC-62 melanoma; -83.8% (active) in the experiment on LOX IMVI melanoma; -99.8% (active) in the experiment on SK-MEL-28 melanoma; -93.4% (active) in the experiment on SK-MEL-2 melanoma; -75.9% (active) in the experiment with SN12C renal; -40.1% (active) in the experiment on UO-31 renal. The growth in the experiment with TK-10 renal is -74.7% (active); in the experiment with ACHN renal, -81.1% (active); in the experiment with CAKI-1 renal, -36.3% (active); with A498 renal, 12.7%; with CCRF-CEM leukemia, -22.7% (active); with MOLT-4 leukemia, -47.7% (active).
Turning to `c1ccc2c(-c3nc(N4CCOCC4)c4c5c(sc4n3)CCCCCC5)cccc2c1`, the growth was 101% in the experiment on HT29 colon; 85.2% in the experiment on SNB-75 CNS; 104% in the experiment on SNB-19 CNS; 91% in the experiment on U251 CNS; 95% in the experiment with PC-3 prostate; 94% in the experiment on SK-MEL-5 melanoma. Also, the growth with UACC-62 melanoma is 96.6%; with LOX IMVI melanoma, 105%; in the experiment with SK-MEL-28 melanoma it was 105%; in the experiment with SK-MEL-2 melanoma, 104%; in the experiment on SN12C renal, 99.5%; with UO-31 renal, 101%. Further, the growth in the experiment on TK-10 renal was 116%; in the experiment with ACHN renal, 100%; in the experiment with CAKI-1 renal, 99.2%; in the experiment on A498 renal it was 102%; in the experiment on CCRF-CEM leukemia, 96.9%; with MOLT-4 leukemia it was 97.2%. Moreover, the growth in the experiment with SR leukemia was 94.8%.
With `COc1ccc(S(=O)(=O)Nc2c(/C=C\c3cc(OC)c(OC)c(OC)c3)ccc(OC)c2O)cc1`, the growth is 11.7% with HT29 colon; 31.3% in the experiment on SNB-75 CNS; 48.5% with SNB-19 CNS; 6.01% (active) with U251 CNS; 30.5% in the experiment on PC-3 prostate; -17% (active) in the experiment with SK-MEL-5 melanoma. Also, the growth with UACC-62 melanoma is 38.6%; in the experiment on LOX IMVI melanoma, 15.5%; in the experiment on SK-MEL-28 melanoma, 58.2%; with SK-MEL-2 melanoma, 3.84% (active); in the experiment with SN12C renal it was 20.9%; in the experiment on UO-31 renal, 39.9%. The growth was 39.9% in the experiment on TK-10 renal; 22.7% with ACHN renal; 32.9% in the experiment on CAKI-1 renal; -19.9% (active) in the experiment with A498 renal; 13.5% in the experiment with CCRF-CEM leukemia; 8.7% (active) in the experiment with MOLT-4 leukemia. For the same compound, the growth in the experiment on SR leukemia was 10.5%.
As to `CCOC(=O)N/N=C\C(C)=N\NC(=O)OCC`, the growth in the experiment with HT29 colon was 98%; with SNB-75 CNS, 92.1%; with SNB-19 CNS it was 98.5%; in the experiment with U251 CNS, 92.7%; in the experiment on PC-3 prostate, 93%; with SK-MEL-5 melanoma, 109%. Also, the growth is 99.3% in the experiment on UACC-62 melanoma; 96.2% in the experiment on LOX IMVI melanoma; 103% in the experiment with SK-MEL-28 melanoma; 111% in the experiment with SK-MEL-2 melanoma; 94.6% in the experiment with SN12C renal; 85.1% in the experiment with UO-31 renal. In addition, the growth in the experiment with TK-10 renal was 98.8%; in the experiment on ACHN renal it was 99.4%; in the experiment with CAKI-1 renal it was 90.1%; in the experiment with A498 renal, 103%; with CCRF-CEM leukemia, 93.6%; in the experiment on MOLT-4 leukemia, 101%. In addition, the growth in the experiment with SR leukemia was 96.6%.
On to `COC(=O)C1=NNC(=S)N(c2cc(C)[nH]n2)C(=O)C1`, for which the growth in the experiment with HT29 colon is 113%; in the experiment on SNB-75 CNS, 93.9%; with SNB-19 CNS it was 98%; in the experiment with U251 CNS it was 101%; in the experiment with PC-3 prostate, 99.1%; in the experiment on SK-MEL-5 melanoma, 101%. Further, the growth in the experiment with UACC-62 melanoma was 103%; in the experiment on LOX IMVI melanoma, 95.9%; in the experiment on SK-MEL-28 melanoma, 114%; in the experiment on SK-MEL-2 melanoma, 100%; with SN12C renal it was 96.3%; in the experiment with UO-31 renal, 76.5%. Further, the growth with TK-10 renal is 114%; with ACHN renal, 107%; in the experiment on CAKI-1 renal, 92.5%; in the experiment with A498 renal it was 81.8%; with CCRF-CEM leukemia, 91.8%; in the experiment with MOLT-4 leukemia, 84.1%. Also, the growth in the experiment with SR leukemia is 86.3%.
In the case of `CSC1=NCCCC1`, the growth in the experiment with HT29 colon was 120%; in the experiment on SNB-75 CNS, 99.9%; with SNB-19 CNS it was 110%; with U251 CNS, 103%; with PC-3 prostate, 100%; in the experiment on SK-MEL-5 melanoma it was 106%. For the same compound, the growth in the experiment on UACC-62 melanoma is 113%; in the experiment with LOX IMVI melanoma, 98.4%; in the experiment with SK-MEL-28 melanoma it was 109%; with SK-MEL-2 melanoma it was 105%; in the experiment with SN12C renal it was 110%; in the experiment on UO-31 renal, 86.8%. Besides, the growth was 125% in the experiment on TK-10 renal; 102% in the experiment with ACHN renal; 115% in the experiment with CAKI-1 renal; 106% with A498 renal; 103% in the experiment with CCRF-CEM leukemia; 108% in the experiment with MOLT-4 leukemia.
